# Shown are actives, neighbours in structure and some others; about 2.1% of the full set was active somewhere.
# Mot1-301 SUMO: SUMOylation pathway inhibition by Mot1-301 growth rescue | S. cerevisiae Mot1-301 growth rescue, ATP luminescence, 38.5C; percent above DMSO median, 100 means doubled | growth rescue, % at 18.8 µM | 1% of 320,000 active | AID 2716;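 active = every valid replicate shows activation above 250% relative to neutral control wells; inactive = the rest, any valid replicate at or below 250%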;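 also: OY570 slx delta 5 strain wells were the positive control but not used for scaling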
# LANA-H2B inh: blocks KSHV LANA binding to histone H2A/H2B. cell-free LANA-H2A/H2B peptide, fluorescence polarization. inhibition, % (no concentration beside the values). 0.6% of 320,000 active. AID 2629; in the data active = inhibition mostly above about 10%, no sharp cut-off; inactive = mostly below about 6.7%
# IDE inh: inhibitors of human insulin-degrading enzyme in cells; P14735; HEK cells, FAbetaB cleavage, fluorescence polarization; inhibition, % at 5.59 µM; 0.41% of 320,000 active; AID 434962;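 active = percent inhibition above the average of all tested compounds plus 3 SD, set per screening campaign, cut at about 16% in these data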;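 also: IDE supplied by intact live HEK cells; FP after avidin binding of uncleaved biotin substrate so inhibition keeps polarization high; 0% = DMSO wells and 100% = 60 µM reference IDE inhibitor Ii1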
# IDE act: activators of human insulin-degrading enzyme in cells. P14735. HEK cells, FAbeta-B cleavage, fluorescence polarization; 0% vehicle, 100% cell-free pure enzyme wells. activation, % at 5.96 µM. 0.073% of 340,000 active. AID 493087;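 active = activation above the mean of all tested compounds plus 3 SD, set per screening campaign, cut at about 17% in these data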
# HDAC3 inhib: inhibitors of human histone deacetylase 3; O15379; recombinant HDAC3, fluorogenic peptide/trypsin coupled, fluorescence; inhibition, % at 8.3 µM; 0.15% of 320,000 active; AID 2718; in the data active = inhibition above about 26%, passing the limit was not always enough
# IDE cell inh cf: cellular human IDE inhibition, confirmation | HEK cells, FAbetaB cleavage, fluorescence polarization | inhibition, % at 5.59 µM | 51% of 1,200 active | shares compounds with IDE inh;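 active = mean inhibition across triplicate wells above the cutoff set by the earlier primary insulin-degrading enzyme screen, cut at about 16% in these data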;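 also: 0% = DMSO wells and 100% = 60 µM reference IDE inhibitor Ii1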
# HEK cytotox: kills HEK cells in IDE inhibitor counter-screen. inhibition, % at 5.59 µM. HEK293 cytotoxicity, ATP luminescence. 28% of 1,200 active. shares compounds with IDE inh. AID 449730; in the data active = inhibition above about 22%;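 also: 0% = vehicle wells and 100% = reference cytotoxic drug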
# IDE FP artifact: counter-screen for IDE inhibitors: fluorescent artifacts | shares compounds with IDE inh | FP counterscreen for fluorescent artifacts, IDE probe project | IC50, µM | 30 tested, under 10 active | AID 588718; call rule not given here
# An asterisk follows results filed as active; i = inactive; ? = inconclusive; · = not tested or not shown.
SMILES,Mot1-301 SUMO,LANA-H2B inh,IDE inh,IDE act,HDAC3 inhib,IDE cell inh cf,HEK cytotox,others
O=C1Nc2ccccc2/C1=C/c1ccccc1Cl,-8.3,-1.5,5.7,1.5,-2.8,·,·,
CCCc1cc(=O)[nH]c(SCC(=O)N2CCc3ccccc32)n1,-6.4,-5.2,-3.8,1.6,-2.1,·,·,
COc1ccccc1N(CC(=O)NC1CCCCC1)C(=O)CNC(=O)c1cccs1,9.0,-14.1,0.1,1.5,-2.1,·,·,
COc1cc(/C=C2\SC(=Nc3ccc(O)cc3)NC2=O)cc(OC)c1O,-1.8,11.1*,128.2*,-65.4,4.0,152.2*,19.2,
C[C@@H]1COC(=O)[C@@H](CC(=O)OC(C)(C)C)C/C=C\C[C@@H](CC(=O)N[C@H](CO)Cc2ccccc2)C(=O)N1,-5.8,-1.3,2.4,-0.3,2.2,·,·,
CCOc1ccccc1NC(=O)CSc1nnc2ccc(-c3ccncc3)nn12,1.8,3.5,22.3*,-16.3,-4.9,9.0,9.1,
CCOC(=O)N1CCN(c2ncnc3c2[nH]c2ccc(F)cc23)CC1,-11.1,3.8,61.9*,-54.3,-4.3,52.3*,58.5*,
O=C(C1=C[C@H](c2coc3ccccc3c2=O)C[C@H](OCCCCO)O1)N1CCN(Cc2ccc3c(c2)OCO3)CC1,-8.7,5.0,17.3*,-5.7,0.0,1.6,17.1,
CCN(CC)c1ccc(/C=C(/C#N)c2nc3ccc(C)cc3[nH]2)c(OC(C)C)c1,53.9,4.5,136.2*,-113.0,2.1,152.4*,23.1*,
CCN(CC(=O)Nc1cc(Cl)ccc1C)C(=O)C1CC1,1.1,3.1,0.7,0.1,-0.5,·,·,
Cc1cc(NC(=O)c2ccc(NC(=O)C3CCCO3)cc2)ccc1Br (stereo not given),2.1,2.7,7.2,-0.3,-1.4,·,·,
CC(=O)c1cc(Cl)ccc1OC(=O)c1ccco1,6.0,-0.9,2.6,2.2,8.4,·,·,
Cc1ccccc1C(=O)NNC(=O)CCCCC(=O)NNC(=O)c1ccccc1C,15.9,-2.3,-0.9,6.9,-4.3,·,·,
O=C(Nc1cccc(C(F)(F)F)c1)c1csc(-c2cccc(C(F)(F)F)c2)n1,·,·,·,·,·,·,·,IDE FP artifact=>54.7
Cc1ccc(N=C2NC(=O)/C(=C/c3cn(C)c4ccccc34)S2)cc1C,-1.6,-11.9,18.8*,-36.5,6.1,52.1*,21.9,
S=C(NCCCN1CCOCC1)N1CCN(c2nc(-c3ccccc3)cs2)CC1,-4.3,2.8,22.7*,-6.2,4.6,2.1,26.9*,
CC(C)CNc1ncnc2c1cnn2Cc1ccccc1Cl,59.8,3.1,17.1*,-10.6,10.9,9.4,12.4,
Cc1ccc(-c2nc(C(=O)Nc3cccc(C(F)(F)F)c3)cs2)cc1,·,·,·,·,·,·,·,IDE FP artifact=>54.7
COc1ccc(N2CCN(c3ncnc4c3[nH]c3ccccc34)CC2)cc1,5.4,1.1,34.9*,-10.2,-3.7,41.6*,63.9*,
CCOc1cc(N(CC)CC)ccc1/C=C(/C#N)c1nc2ccccc2[nH]1,92.0,-1.5,107.7*,-115.2,20.4,143.6*,28.9*,
CCn1c(C)cc(/C=C2/SC(=S)N(CC(=O)O)C2=O)c1C,·,-2.5,39.6*,-33.6,11.0,36.2*,4.6,
C=CCn1cc(/C=C/c2cc[n+](C)cc2)c2ccccc21,-22.4,-209.2,21.8*,-17.5,?,66.7*,84.7*,
O=C(Nc1cc(C(F)(F)F)cc(C(F)(F)F)c1)c1csc(-c2ccncc2)n1,·,·,·,·,·,·,·,IDE FP artifact=>54.7
CC[n+]1c(/C=C/N(C)c2ccccc2)oc2ccc(Cl)cc21,29.4,5.1,-1.8,-1.9,2.8,·,·,
O=C(O)c1ccc(Nc2ncnc3c2cnn3Cc2ccccc2)cc1,15.0,3.3,17.0*,-18.4,3.7,8.6,3.7,
SMILES,Mot1-301 SUMO,LANA-H2B inh,IDE inh,IDE act,HDAC3 inhib,IDE cell inh cf,HEK cytotox,others
Cc1ccc(C(=O)N/N=C/c2c(O)ccc3ccccc23)cn1,6.2,-1.1,64.2*,-67.6,1.4,104.7*,95.5*,
O=C(Nc1cccc(C(F)(F)F)c1)c1csc(-c2ccccc2)n1,·,·,·,·,·,·,·,IDE FP artifact=>54.7
Oc1ccc(Br)cc1C=Nc1ccc2c3c(cccc13)CC2,-25.5,·,22.5*,-3.5,·,1.1,9.8,
CC(=O)Oc1ccc(/C=C2/SC(=S)N(Cc3ccccc3)C2=O)cc1,13.3,3.8,16.2*,-28.5,-4.0,77.7*,12.2,
CCOC(=O)c1sc2nc3c(SCC(=O)O)cc(C(=O)c4ccccc4O)cn3c(=O)c2c1C,-8.8,1.8,-0.1,7.2,-9.7,·,·,
Cc1cc(N2CCC(C(=O)Nc3ccc(F)cc3)CC2)nc(-c2ccccc2)n1,7.1,2.4,8.9,0.6,0.8,·,·,
COc1ccc2c(c1)OC[C@H]1[C@H]2N2C(=O)c3cc(Cl)ccc3NC(=O)[C@@]2(C)[C@H]1c1ccccc1,157.4,4.3,6.0,1.8,-1.4,·,·,
Cc1ccc(C)c(-n2sc3ccc(F)cc3c2=O)c1,36.3,-3.7,36.5*,-22.3,?,18.8*,69.3*,
Cc1ccc2c(CC(=O)N(C)c3c(N)n(Cc4ccccc4)c(=O)[nH]c3=O)coc2c1,15.1,-4.1,-3.1,0.8,1.4,·,·,
CC(=O)Oc1c(Cl)cc(Cl)cc1/C=C/c1ccc2ccccc2n1,20.4,3.5,45.1*,-64.7,3.4,68.0*,12.1,
CCOC(=O)C1C(=O)C=C(/C=C/c2ccc(N(C)C)cc2)CC1c1ccccc1 (stereo not given),-17.6,-8.9,40.4*,-114.2,8.2,129.3*,24.0*,
Nc1ccc2c3c(cccc13)CC2,15.5,-20.6,42.6*,-4.7,-19.2,2.6,4.1,
CCCCCCc1cc2cc(/C(N)=N/NC(=O)c3ccncc3)c(=O)oc2cc1O,-3.1,-20.7,28.6*,-36.2,3.7,97.0*,15.6,
COc1ccc(NC(=O)c2cc3c(Cl)nc4ccccc4c3s2)cc1OC,0.1,0.9,19.5*,-15.8,0.1,14.3,17.2,
O=C(N/N=C/c1c(O)ccc2ccccc12)c1ccc(Br)o1,-5.1,0.7,99.1*,-90.6,0.6,141.5*,101.8*,
COc1ccc2c(c1)CC/C(=C/c1ccco1)C2=O,25.0,5.0,19.2*,-4.5,-2.7,2.4,14.7,
O=C1/C(=C/c2ccc(O)cc2)SC(=S)N1CC1CCCO1 (stereo not given),130.8,-23.0,87.3*,-118.8,·,166.8*,12.3,
COc1ccc2[nH]c3c(N4CCc5ccccc5C4)ncnc3c2c1,-10.6,-0.5,20.4*,-26.9,-0.3,13.0,72.7*,
COc1ccc(-c2ccc3c(c2)S(=O)(=O)c2cccc(C(=O)NCc4cc(C)oc4C(F)(F)F)c2C3=O)cc1OC,-7.4,4.8,-0.1,3.2,-0.1,·,·,
Cc1c(/C(O)=C2\C(=O)C(=O)N(CCCN(C)C)C2c2ccco2)cnn1-c1ccccc1 (stereo not given),·,·,·,5.1,·,·,·,
COc1cc(/C=C2/N=C(C3CCCCC3)OC2=O)cc(OC)c1OC,0.2,1.1,-4.2,0.6,1.0,·,·,
